What was measured:
[1] = biological target: Protein kinase C eta type (Homo sapiens) (UniProt P24723); settings: at 1 µM
[2] = biological target: Protein kinase C eta type (Homo sapiens) (UniProt P24723); settings: at 10 µM
[3] = biological target: Protein kinase C theta type (Homo sapiens) (UniProt Q04759); settings: at 10 µM
[4] = biological target: T1, Serine/threonine-protein kinase D1 (Homo sapiens) (UniProt Q15139); settings: at 1 µM
T1 sequence (whole entry): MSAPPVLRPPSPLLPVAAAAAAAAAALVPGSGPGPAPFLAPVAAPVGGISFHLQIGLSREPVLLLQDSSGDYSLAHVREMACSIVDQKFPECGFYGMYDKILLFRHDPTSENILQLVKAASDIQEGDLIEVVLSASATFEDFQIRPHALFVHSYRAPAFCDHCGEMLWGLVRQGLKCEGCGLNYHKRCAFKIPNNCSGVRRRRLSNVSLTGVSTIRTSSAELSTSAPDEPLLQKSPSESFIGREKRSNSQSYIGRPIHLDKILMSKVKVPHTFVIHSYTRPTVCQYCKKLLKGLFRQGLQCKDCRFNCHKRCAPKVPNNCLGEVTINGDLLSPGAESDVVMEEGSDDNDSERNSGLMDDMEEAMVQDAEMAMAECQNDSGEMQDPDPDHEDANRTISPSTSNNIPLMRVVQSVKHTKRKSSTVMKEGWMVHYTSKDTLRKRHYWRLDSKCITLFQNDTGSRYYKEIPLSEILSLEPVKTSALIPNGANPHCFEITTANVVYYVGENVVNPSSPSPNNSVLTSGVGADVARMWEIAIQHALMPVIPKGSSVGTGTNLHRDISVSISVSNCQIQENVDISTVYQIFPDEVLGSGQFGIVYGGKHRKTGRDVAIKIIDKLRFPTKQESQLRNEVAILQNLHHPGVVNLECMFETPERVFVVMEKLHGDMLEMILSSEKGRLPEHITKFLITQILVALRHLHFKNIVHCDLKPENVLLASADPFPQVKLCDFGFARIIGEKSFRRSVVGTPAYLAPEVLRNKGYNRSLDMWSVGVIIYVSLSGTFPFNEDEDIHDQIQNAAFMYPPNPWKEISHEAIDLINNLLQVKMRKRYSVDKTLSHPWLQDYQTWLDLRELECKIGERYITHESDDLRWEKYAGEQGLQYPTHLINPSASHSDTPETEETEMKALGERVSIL

[5] = biological target: T1, Serine/threonine-protein kinase D1 (Homo sapiens); settings: at 10 µM
[6] = biological target: T2, Serine/threonine-protein kinase D2 (Homo sapiens) (UniProt Q9BZL6); settings: at 1 µM
T2 sequence (whole entry): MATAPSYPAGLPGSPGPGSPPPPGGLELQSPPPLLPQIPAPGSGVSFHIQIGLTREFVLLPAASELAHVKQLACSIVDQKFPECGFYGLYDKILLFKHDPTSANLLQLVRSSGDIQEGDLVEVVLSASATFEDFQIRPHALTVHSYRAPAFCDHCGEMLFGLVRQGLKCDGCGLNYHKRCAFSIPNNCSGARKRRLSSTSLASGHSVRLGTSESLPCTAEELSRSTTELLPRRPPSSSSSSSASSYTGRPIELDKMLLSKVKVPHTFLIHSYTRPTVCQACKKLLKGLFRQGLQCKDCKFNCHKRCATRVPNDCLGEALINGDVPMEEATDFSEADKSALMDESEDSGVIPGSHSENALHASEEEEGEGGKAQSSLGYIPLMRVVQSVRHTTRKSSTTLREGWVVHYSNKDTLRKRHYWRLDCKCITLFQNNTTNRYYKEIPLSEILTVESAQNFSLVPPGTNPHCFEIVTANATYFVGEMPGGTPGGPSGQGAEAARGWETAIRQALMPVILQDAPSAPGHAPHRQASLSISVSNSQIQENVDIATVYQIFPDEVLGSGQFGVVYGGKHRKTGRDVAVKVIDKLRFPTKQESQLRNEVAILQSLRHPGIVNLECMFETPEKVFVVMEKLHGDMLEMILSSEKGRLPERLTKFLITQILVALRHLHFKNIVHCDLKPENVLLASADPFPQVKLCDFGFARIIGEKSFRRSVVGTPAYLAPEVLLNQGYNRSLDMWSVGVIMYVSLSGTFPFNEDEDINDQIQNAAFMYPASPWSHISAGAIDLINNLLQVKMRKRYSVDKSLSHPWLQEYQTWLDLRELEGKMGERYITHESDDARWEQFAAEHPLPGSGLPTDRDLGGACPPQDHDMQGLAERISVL

[7] = biological target: T3, cGMP-dependent protein kinase 1 (Homo sapiens) (UniProt Q13976); settings: at 1 µM
T3 sequence (whole entry): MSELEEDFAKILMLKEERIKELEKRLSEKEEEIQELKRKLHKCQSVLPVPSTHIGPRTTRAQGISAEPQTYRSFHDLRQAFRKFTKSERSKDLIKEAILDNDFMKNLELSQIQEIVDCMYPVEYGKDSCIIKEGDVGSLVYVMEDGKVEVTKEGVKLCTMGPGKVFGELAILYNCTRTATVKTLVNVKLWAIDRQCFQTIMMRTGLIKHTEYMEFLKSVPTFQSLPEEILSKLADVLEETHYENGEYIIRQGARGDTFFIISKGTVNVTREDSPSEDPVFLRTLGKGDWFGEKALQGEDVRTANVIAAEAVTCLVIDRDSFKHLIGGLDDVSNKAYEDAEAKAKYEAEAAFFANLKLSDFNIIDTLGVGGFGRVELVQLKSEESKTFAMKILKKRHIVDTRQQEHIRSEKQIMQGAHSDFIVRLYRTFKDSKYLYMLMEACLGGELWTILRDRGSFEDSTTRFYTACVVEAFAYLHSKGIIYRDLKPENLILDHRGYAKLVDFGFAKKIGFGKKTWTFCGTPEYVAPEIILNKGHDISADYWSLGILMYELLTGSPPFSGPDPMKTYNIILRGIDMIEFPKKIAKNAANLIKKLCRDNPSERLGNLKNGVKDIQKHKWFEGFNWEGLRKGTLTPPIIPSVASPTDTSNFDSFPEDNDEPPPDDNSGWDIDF

[8] = biological target: T3, cGMP-dependent protein kinase 1 (Homo sapiens); settings: at 10 µM
[9] = biological target: T3, cGMP-dependent protein kinase 1 (Homo sapiens); settings: at 1 µM; remark: listed apart in the source
[10] = biological target: T3, cGMP-dependent protein kinase 1 (Homo sapiens); settings: at 10 µM; remark: listed apart in the source
[11] = biological target: Serine/threonine-protein kinase N2 (Homo sapiens) (UniProt Q16513); settings: at 1 µM
[12] = biological target: Serine/threonine-protein kinase N2 (Homo sapiens) (UniProt Q16513); settings: at 10 µM
[13] = biological target: Protein kinase C theta type (Homo sapiens) (UniProt Q04759); settings: at 1 µM
[14] = biological target: T4, Protein kinase C iota type (Homo sapiens) (UniProt P41743); settings: at 1 µM
T4 sequence (whole entry): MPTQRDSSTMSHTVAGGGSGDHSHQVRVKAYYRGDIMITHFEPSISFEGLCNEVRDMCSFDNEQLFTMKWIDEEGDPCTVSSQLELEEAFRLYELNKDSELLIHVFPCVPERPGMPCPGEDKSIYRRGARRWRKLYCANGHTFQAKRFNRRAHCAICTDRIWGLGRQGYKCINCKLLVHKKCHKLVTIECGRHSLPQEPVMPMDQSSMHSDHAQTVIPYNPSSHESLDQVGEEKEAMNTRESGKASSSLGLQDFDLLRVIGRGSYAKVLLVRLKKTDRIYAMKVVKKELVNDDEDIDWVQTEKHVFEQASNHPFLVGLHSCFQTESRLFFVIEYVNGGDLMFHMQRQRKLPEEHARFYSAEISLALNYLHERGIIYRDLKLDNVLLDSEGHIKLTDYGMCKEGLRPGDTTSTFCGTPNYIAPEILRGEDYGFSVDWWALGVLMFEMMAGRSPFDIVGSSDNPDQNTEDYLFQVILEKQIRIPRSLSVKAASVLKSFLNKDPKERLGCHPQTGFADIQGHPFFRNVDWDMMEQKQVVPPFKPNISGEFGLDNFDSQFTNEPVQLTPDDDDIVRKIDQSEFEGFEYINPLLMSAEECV

[15] = biological target: T5, MAP kinase-activated protein kinase 5 (Homo sapiens) (UniProt Q8IW41); settings: at 1 µM
T5 sequence (whole entry): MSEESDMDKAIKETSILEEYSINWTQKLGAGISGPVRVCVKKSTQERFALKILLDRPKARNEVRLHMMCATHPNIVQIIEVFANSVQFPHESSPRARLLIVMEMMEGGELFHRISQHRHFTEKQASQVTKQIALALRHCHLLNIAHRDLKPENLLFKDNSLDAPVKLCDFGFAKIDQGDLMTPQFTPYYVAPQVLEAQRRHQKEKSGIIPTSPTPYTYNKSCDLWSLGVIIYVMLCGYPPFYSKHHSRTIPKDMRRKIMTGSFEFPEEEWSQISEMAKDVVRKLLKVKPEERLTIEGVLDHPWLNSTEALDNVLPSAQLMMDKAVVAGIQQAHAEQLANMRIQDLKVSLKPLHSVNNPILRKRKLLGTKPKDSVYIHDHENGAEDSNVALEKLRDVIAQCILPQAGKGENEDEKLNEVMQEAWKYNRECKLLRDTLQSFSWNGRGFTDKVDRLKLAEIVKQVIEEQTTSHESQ

[16] = biological target: T5, MAP kinase-activated protein kinase 5 (Homo sapiens); settings: at 10 µM
[17] = biological target: Tyrosine-protein kinase FRK (Homo sapiens) (UniProt P42685); settings: at 1 µM
[18] = biological target: Tyrosine-protein kinase FRK (Homo sapiens) (UniProt P42685); settings: at 10 µM
[19] = biological target: T4, Protein kinase C iota type (Homo sapiens); settings: at 10 µM
[20] = biological target: T2, Serine/threonine-protein kinase D2 (Homo sapiens); settings: at 10 µM

Sequence of Tyrosine-protein kinase FRK (Homo sapiens) (P42685 whole entry): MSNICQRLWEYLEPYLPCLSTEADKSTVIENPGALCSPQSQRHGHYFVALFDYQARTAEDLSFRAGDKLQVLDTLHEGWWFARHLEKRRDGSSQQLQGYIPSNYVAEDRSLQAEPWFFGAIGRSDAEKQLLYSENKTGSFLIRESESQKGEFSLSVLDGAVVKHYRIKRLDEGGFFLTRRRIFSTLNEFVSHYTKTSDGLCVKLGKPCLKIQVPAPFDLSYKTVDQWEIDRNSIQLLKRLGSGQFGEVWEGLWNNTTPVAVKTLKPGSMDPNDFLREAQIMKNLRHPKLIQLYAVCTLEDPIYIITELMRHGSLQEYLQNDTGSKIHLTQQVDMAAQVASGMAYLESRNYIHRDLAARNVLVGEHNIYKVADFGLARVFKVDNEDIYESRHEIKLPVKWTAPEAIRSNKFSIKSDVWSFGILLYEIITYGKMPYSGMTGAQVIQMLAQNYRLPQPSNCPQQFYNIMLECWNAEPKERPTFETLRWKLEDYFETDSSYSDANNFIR
Sequence of Protein kinase C theta type (Homo sapiens) (Q04759 whole entry, looked up): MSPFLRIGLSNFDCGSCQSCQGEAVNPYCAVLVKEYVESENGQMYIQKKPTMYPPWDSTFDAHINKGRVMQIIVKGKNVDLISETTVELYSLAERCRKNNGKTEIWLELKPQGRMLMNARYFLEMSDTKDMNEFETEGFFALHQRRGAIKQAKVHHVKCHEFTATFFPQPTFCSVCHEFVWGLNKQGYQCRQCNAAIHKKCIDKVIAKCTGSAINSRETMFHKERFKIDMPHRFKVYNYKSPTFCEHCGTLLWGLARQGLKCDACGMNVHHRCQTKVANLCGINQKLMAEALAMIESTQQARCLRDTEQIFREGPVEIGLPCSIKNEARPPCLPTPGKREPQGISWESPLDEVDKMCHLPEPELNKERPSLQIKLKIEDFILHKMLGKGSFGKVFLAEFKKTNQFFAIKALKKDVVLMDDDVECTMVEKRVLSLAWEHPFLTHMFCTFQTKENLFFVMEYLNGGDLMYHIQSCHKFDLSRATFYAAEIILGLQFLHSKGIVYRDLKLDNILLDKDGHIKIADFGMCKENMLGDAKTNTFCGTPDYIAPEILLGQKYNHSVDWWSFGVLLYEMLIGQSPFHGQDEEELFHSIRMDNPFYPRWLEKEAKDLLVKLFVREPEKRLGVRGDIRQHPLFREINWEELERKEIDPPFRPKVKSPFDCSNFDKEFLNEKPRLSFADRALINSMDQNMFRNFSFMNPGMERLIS
Sequence of Serine/threonine-protein kinase N2 (Homo sapiens) (Q16513 whole entry, looked up): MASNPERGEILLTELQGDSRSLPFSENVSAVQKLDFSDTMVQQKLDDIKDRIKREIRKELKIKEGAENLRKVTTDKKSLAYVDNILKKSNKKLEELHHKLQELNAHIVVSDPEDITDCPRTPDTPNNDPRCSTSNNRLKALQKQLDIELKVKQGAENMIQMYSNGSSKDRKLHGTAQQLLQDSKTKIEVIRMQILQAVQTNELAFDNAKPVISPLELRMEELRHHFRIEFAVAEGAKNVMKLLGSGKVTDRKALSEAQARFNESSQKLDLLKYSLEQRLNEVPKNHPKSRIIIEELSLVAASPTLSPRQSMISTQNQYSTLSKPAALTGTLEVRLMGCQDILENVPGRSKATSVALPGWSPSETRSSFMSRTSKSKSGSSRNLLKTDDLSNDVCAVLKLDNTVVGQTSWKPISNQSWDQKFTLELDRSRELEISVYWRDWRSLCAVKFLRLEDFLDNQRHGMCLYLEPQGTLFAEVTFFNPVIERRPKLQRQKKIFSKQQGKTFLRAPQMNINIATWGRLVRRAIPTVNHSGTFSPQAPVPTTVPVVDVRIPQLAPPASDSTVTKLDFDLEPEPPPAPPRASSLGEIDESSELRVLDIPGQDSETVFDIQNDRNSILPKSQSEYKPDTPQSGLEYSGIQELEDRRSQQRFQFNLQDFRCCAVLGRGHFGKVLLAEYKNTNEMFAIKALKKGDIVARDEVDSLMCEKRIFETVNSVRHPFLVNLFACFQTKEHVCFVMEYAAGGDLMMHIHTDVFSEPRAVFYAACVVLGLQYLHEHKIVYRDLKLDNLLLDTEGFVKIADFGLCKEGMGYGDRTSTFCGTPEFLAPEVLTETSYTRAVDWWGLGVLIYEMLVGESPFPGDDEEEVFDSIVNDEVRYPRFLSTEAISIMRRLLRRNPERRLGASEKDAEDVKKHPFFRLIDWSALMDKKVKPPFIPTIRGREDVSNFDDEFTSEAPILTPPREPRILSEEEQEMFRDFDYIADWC
Sequence of Protein kinase C eta type (Homo sapiens) (P24723 whole entry): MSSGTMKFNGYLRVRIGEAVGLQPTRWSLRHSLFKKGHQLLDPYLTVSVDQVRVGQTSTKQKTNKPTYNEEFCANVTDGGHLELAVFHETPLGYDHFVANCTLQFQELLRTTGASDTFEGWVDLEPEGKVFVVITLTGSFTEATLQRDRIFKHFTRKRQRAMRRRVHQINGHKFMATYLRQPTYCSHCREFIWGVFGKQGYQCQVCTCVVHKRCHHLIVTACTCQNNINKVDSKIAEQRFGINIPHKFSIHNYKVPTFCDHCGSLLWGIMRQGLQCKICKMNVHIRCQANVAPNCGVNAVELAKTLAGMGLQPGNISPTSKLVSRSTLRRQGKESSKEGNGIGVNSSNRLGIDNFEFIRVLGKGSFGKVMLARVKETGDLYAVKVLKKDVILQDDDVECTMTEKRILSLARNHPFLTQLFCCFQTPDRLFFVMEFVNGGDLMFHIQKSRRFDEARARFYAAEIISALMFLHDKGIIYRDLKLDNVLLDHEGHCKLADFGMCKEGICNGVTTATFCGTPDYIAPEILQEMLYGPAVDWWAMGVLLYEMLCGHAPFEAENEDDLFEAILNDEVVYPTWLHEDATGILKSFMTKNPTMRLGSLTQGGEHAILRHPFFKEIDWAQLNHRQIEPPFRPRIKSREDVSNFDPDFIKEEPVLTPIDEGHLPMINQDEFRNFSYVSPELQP

| SMILES | residual activity [1] [%] | residual activity [2] [%] | residual activity [3] [%] | residual activity [4] [%] | residual activity [5] [%] | residual activity [6] [%] | residual activity [7] [%] | residual activity [8] [%] | residual activity [9] [%] | residual activity [10] [%] | residual activity [11] [%] | residual activity [12] [%] | residual activity [13] [%] | residual activity [14] | residual activity [15] [%] | residual activity [16] [%] | residual activity [17] [%] | residual activity [18] [%] | residual activity [19] [%] | residual activity [20] [%] |
| --- | --- | --- | --- | --- | --- | --- | --- | --- | --- | --- | --- | --- | --- | --- | --- | --- | --- | --- | --- | --- |
| O=S(=O)(c1cccc2cnccc12)N1CCCNCC1 | 80 | 26 | 67 | 84 | 20 | 100 | 57 | 17 | 68 | 15 | 56 | 10 | – | – | – | – | – | – | – | – |
| CCCC(=O)Oc1ccc2[nH]c(C(=O)c3cc4ccccc4[nH]3)cc2c1 | 102 | 81 | 75 | 101 | 103 | 99 | 101 | 127 | 79 | 78 | 86 | 93 | 92 | 99% (inactive) | 72 | 44 | 92 | 85 | – | – |
| O=C1NC(=O)c2c1c1c3ccccc3[nH]c1n1cncc21 | 85 | 81 | – | 41 | 25 | 90 | 82 | 89 | 99 | 70 | 69 | 61 | 71 | 102% (inactive) | 97 | 71 | 87 | 63 | 52 | 42 |

Source: ChEMBL document CHEMBL2218924, “A broad activity screen in support of a chemogenomic map for kinase signalling research and drug discovery” (Biochem J, 2013)
